Compound activity (PubChem)
Most compounds without a hit are left out; they make up all but 1.8% or so of the library.
Myeloid diff MLP: induction of myeloid progenitor differentiation, primary screen, cell-based, flow cytometry, MLPCN library; actives 1% (n = 360,000); AID 624256, 2012; ER-HoxA9 myeloid progenitors, lysozyme-GFP differentiation; calls only at 10 µM;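 active means normalized GFP-positive differentiation at or above the plate's own cutoff, the solvent-only control mean plus 3 SD; inconclusive means no clear call, values can overlap the other calls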;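 further: cells exposed to compound for four days before flow analysis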
LAP4-GFP MLPCN: modulators of LAP4-GFP expression in yeast, primary screen, S. cerevisiae, multiplex flow cytometry, MLPCN library; 3 h; median GFP as percent of DMSO wells; GFP response vs DMSO, % at 10 µM; actives 0.34% (n = 320,000); AID 2023, 2009;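 active means GFP response vs DMSO above a set limit, about the screen mean plus 3 SD, cut at about 150% in these data; inconclusive means under 70 cell events counted for the yeast strain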
MEP2 TOR yeast: modulators of MEP2-GFP levels in yeast, primary screen, S. cerevisiae, multiplex flow cytometry, MLPCN library; actives 0.51% (n = 330,000); GFP response vs DMSO, % at 10 µM; S. cerevisiae MEP2-GFP strain, 3 h; 100% = DMSO control level;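 active means GFP response versus DMSO above a set limit, roughly screen mean plus 3 SD, cut at about 180% in these data; inconclusive means fewer than 70 cells counted for a yeast strain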;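 further: median GFP fluorescence of the barcode-gated MEP2-GFP cells per well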
CIT2-GFP yeast: modulators of CIT2-GFP expression in yeast, primary screen, S. cerevisiae, GFP fusion, multiplex flow cytometry, MLPCN library. S. cerevisiae CIT2-GFP strain, 3 h; 100 means same as DMSO wells. GFP response vs DMSO, % at 10 µM. AID 2029, 2009. actives 0.065% (n = 320,000);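 active means GFP response relative to DMSO above a set limit, near the screen mean plus 3 SD, cut at about 150% in these data; inconclusive means Fewer than 70 cells measured for a yeast strain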;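 further: ratio of well median GFP fluorescence to mean of DMSO wells on the plate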
RPL19A TOR yeast: RPL19A-GFP expression modulators in yeast, primary screen, cell-based, S. cerevisiae, multiplex flow cytometry, MLPCN. S. cerevisiae RPL19A-GFP strain, 3 h; hits give low values. percent response vs DMSO, % at 10 µM. actives 0.3% (n = 330,000);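 active means percent response vs DMSO below 50%; inconclusive means fewer than 70 events counted for the yeast strain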;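 further: median channel GFP fluorescence of the barcoded RPL19A-GFP strain; ratio of sample median GFP to plate DMSO average so 100% = DMSO; lower means less RPL19A-GFP as with rapamycin TOR inhibition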
AGP1-GFP MLPCN: modulators of AGP1-GFP expression in yeast TOR pathway, primary screen, cell-based, multiplex flow cytometry, S. cerevisiae, MLPCN library | GFP response vs DMSO, % at 10 µM | AID 2066, 2009 | 3 h; GFP as percent of DMSO wells | actives 0.02% (n = 320,000);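 active means GFP response relative to DMSO above a set limit, near screen average plus 3 SD, cut at about 150% in these data; inconclusive means fewer than 70 cells counted for the yeast strain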;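 further: median GFP channel fluorescence of the gated AGP1 strain per well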
Starred values were filed as active, the others as inactive; i = inactive; ? = inconclusive; . = no result given; + = active, no number; [ ] = remark or other dose.

SMILES	Myeloid diff MLP	LAP4-GFP MLPCN	MEP2 TOR yeast	CIT2-GFP yeast	RPL19A TOR yeast	AGP1-GFP MLPCN
O=C(c1ccco1)N1CCN(c2ncnc3scc(-c4cccs4)c23)CC1	+	109.4	98.9	97.2	96.2	94.3
O=C(NCCN1CCCCC1)c1cccc2c1C(=O)c1ccc(N3CCCC3)cc1S2(=O)=O	+	90.4	.	97.1	92.0	93.8
CC1CC(C)CN(c2ncc3c(n2)CC(c2ccccc2Cl)CC3=O)C1 (configuration not stated)	i	94.6	90.6	94.4	93.7	95.5
O=C1c2sc3nc4c(c(=O)n3c2C(=O)N1c1ccccc1)CCC4	i	108.9	94.2	97.0	100.0	93.8
CCOc1cc(CNCC2CCCN2CC)cc(Cl)c1OC (configuration not stated)	i	93.5	222.9*[may fluoresce violet]	?	44.5*[may fluoresce violet]	25.6
CCCN1CCC(=O)N([C@H](CSc2ccc(Br)cc2)Cc2ccccc2)CC1	+	.	.	.	.	.
CCOc1ccccc1N(CC(=O)NC1CCCC1)C(=O)CCCC(=O)Nc1ccccn1	i	90.9	201.8*[may fluoresce violet]	?	100.6	109.7
COc1ccccc1/C=C/C(=O)OCCN1C(=O)c2ccccc2C1=O	i	100.3	109.3	99.0	103.3	95.9
COC(=O)CSc1cc([N+](=O)[O-])ccc1NC(=O)OC	+	98.0	85.6	91.3	98.6	86.7
COc1ccc(CN(C)C(=O)C2CC(=O)N(c3ccc4c(c3)OCCO4)C2)cc1 (configuration not stated)	i	.	.	.	.	.
COc1cc(C(=O)Nc2nccs2)ccc1OCc1c(C)noc1C	i	102.2	107.3	97.2	101.7	100.5
CCc1sc(N)nc1-c1ccccc1	i	80.6	87.3	89.3	105.1	97.3
COc1cc2c(C(=O)N3CCN(C4CCCCC4)CC3)cn(CC(C)C)c(=O)c2cc1OC	.	93.4	201.0*[may fluoresce violet]	?	48.8*[may fluoresce violet]	22.8
CN(C)c1ccc(N=C/C=C2\N(C)c3ccccc3C2(C)C)cc1	+	103.7	99.6	89.2	93.6	93.1
COc1cc(/C=C2/C(=O)NN(c3ccc(C)c(Cl)c3)C2=O)cc([N+](=O)[O-])c1O	+	80.3	107.8	100.4	103.9	101.5
Cc1cccc(NC(=O)c2ccc([N+](=O)[O-])o2)c1C	+	122.4	98.1	98.3	103.1	107.2
Cc1noc(C)c1C(=O)OCC(=O)NCCc1ccc(Cl)cc1	i	90.8	101.0	102.7	97.2	103.4
O=C(C1CCC(=O)N(C2CCCC2)C1)N1CCC(Oc2cccc(F)c2)CC1 (configuration not stated)	+	97.7	107.1	114.8	110.2	112.5
CC(=O)Nc1ccc(S(=O)(=O)NC(CC(=O)NCCC2=CCCCC2)C(C)C)cc1 (configuration not stated)	i	281.9*	210.7*	100.9	85.0	151.6*
Cc1ccc(-c2nnc(-c3ccccc3)c(-c3ccccc3)n2)cc1	i	114.3	108.3	89.0	91.3	104.4
COc1ccc(OC)c(CNC(=O)CCCc2cn(C)c3ccccc23)c1	i	105.1	97.0	95.0	100.2	101.6
O=C(Nc1cccnc1)c1ccc2nc(-c3ccccc3)c(-c3ccccc3)nc2c1	+	114.5	101.1	74.0	88.1	90.3
Cc1ccc2ncc(S(=O)(=O)c3ccccc3)c(N3CCCCC3C)c2c1 (configuration not stated)	+	117.0	102.8	89.5	98.3	97.5
Cc1ccc2nc(N3CC(=O)Nc4ccccc43)nc(-c3ccccc3)c2c1	+	93.3	89.5	85.2	91.8	94.6
Cc1nc2c(-c3ccc(F)cc3)cnn2c(N)c1-c1ccccc1	?	165.3*	111.5	72.1	90.0	55.6
CSCC[C@H](NC(=O)c1ccc(Br)o1)c1nnc2ccccn12	i	87.6	143.9	?	42.1*[may fluoresce violet]	14.7
